Results on 32 compounds are retold here after PubChem BioAssay (EPA / NIEHS).

Test [1] can be described thus: Tanguay_ZF_120hpf_ActivityScore_legacy: (Legacy) Oregon State University Tanguay Lab 120 Hour Post-fertilization zebrafish Assay Score for Activity (AID 2283742). A digest of the protocol: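 Dechorionated Tropical 5D embryos, one per well from 6 hpf, statically exposed to 120 hpf at 28 °C in 0.64% DMSO. Mortality and malformations scored binary by brightfield microscopy; activity score combines 18 endpoints, fitted positively versus DMSO.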

Test [2] is described as follows: ArunA_CellTiter_hNC: Viability Assessment in the ArunA Biomedical's Oris Neural Crest (hNC) Cell Migration Assay (AID 2283752). A digest of the protocol: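 Human H9-derived neural crest stem cells were plated at 60,000 per well on Matrigel in growth medium with LIF and bFGF, incubated 16 h at 37C, then exposed to chemical for 72 h. Viability was read with CellTiter Aqueous One as loss of signal versus DMSO.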

Test [3] in a line: ArunA_Migration_hNP: ArunA Biomedical's Oris Neuroprogenitor (hNP) Cell Migration Assay (AID 2283754). In outline: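 Human H9-derived hNP1 neuroprogenitors on Matrigel with LIF/bFGF, plated around seeding stoppers for 16 h at 37C; stoppers removed at start of 72 h chemical exposure. Calcein-AM staining, fluorescence 494/517 nm in detection zone; loss-of-signal vs DMSO; cytochalasin D control.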

Test [4] can be described thus: ArunA_Migration_hNC: ArunA Biomedical's Oris Neural Crest (hNC) Cell Migration Assay (AID 2283755). In outline: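 Human H9-derived neural crest stem cells, 60,000/well on Matrigel, 16 h at 37C, then 72 h chemical exposure after seeding-stopper removal. Migration into detection zone read as calcein-AM fluorescence (ex494/em517), relative to DMSO.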
Test [5] in a line: ArunA_NOG_NucleusCount: ArunA Biomedical's Neurite Outgrowth (NOG) Assay for Nucleus Count (AID 2283756). In outline: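 Human H9-derived differentiated neurons were exposed for 48 h right after seeding. Hoechst-stained nuclei gated by size and intensity were counted by automated high-content imaging as viable neurons. Loss of signal vs DMSO.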
Test [6] in a line: ArunA_NOG_NeuritesPerNeuron: ArunA Biomedical's Neurite Outgrowth (NOG) Assay for Neurites Per Neuron (AID 2283758). A digest of the protocol:
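Differentiated human H9-derived neurons exposed to chemicals for 48 h from seeding, then stained with Hoechst and βIII-tubulin/DyLight 488. Automated imaging counted neurites (processes >10 um) per valid neuron; loss of signal versus DMSO scored.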

Test [7] can be described thus: ArunA_NOG_BranchPointsPerNeurite: ArunA Biomedical's Neurite Outgrowth (NOG) Assay for Branch Points Per Neurite (AID 2283759). A digest of the protocol:
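Automated image analysis traced neurites (processes >10 um) from valid cell bodies after Hoechst and βIII-tubulin staining. hNN cells from H9 embryonic stem cells, 48 h exposure. Fitted bidirectionally against DMSO.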

A short description of test [8]: CEETOX_H295R_MTT_cell_viability: Viability Assessment in the CeeTox HT-H295R MTT Assay (AID 2283718; active means hit-call score of the fitted dose curve at least 0.9, where 1 is the maximum; inactive means score below 0.9;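 on AC50: curve fitted both ways so AC50 may mark viability loss or gain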). A digest of the protocol: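 Human H295R adrenal cells, prestimulated 48 h with 10 uM forskolin, were exposed 48 h to chemicals in 0.1% DMSO. Viability was measured in the same wells by MTT (0.5 mg/ml, 4 h, 37 C), absorbance 570/650 nm, as percent of controls.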
Test [9] in a line: Tanguay_ZF_120hpf_TR_legacy: (Legacy) Oregon State University Tanguay Lab 120 Hour Post-fertilization zebrafish Assay for Touch Response (AID 2283667). A digest of the protocol: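 Tropical 5D wild-type zebrafish embryos statically exposed to 120 hpf at 28°C, sealed and dark-covered, 0.64% DMSO final; touch response scored as present/absent by brightfield microscopy at 120 hpf. Trimethyltin chloride 5 uM positive control; dead embryos not scored.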

Test [10] in a line: STM_H9_OrnithineISnorm_perc: Stemina devTOX quickPredict H9 human embryonic stem cell (hESC)-based Assay for Ornithine (ORN) Metabolite Biomarker, Normalized (AID 2283712; active means hit-call score of the fitted dose curve at least 0.9, where 1 is the maximum; inactive means score below 0.9;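 further: ornithine released into spent medium during last day measured by mass spectrometry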). A digest of the protocol: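 Undifferentiated pluripotent H9 hESCs were exposed to compound for 72h, with media and compound replaced every 24h. Ornithine in final 24-h conditioned media was measured by UPLC-HRMS, normalized to 13C-labeled spike-in standard and to median 0.1% DMSO control.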

Test [11] is described as follows: STM_H9_CystineISnorm_perc: Stemina devTOX quickPredict H9 human embryonic stem cell (hESC)-based Assay for Cystine (CYSS) Metabolite Biomarker, Normalized (AID 2283713; active means hit-call score of the fitted dose curve at least 0.9, where 1 is the maximum; inactive means score below 0.9). In outline:
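Undifferentiated H9 hESCs were exposed to compound for 72h, with medium and compound replaced every 24h. Final-24h conditioned medium was deproteinized and analyzed by UPLC-HRMS. Cystine EIC area was normalized to spiked C13 standard and 0.1% DMSO median.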

Test [12] is described as follows: STM_H9_OrnCyssISnorm_ratio: Stemina devTOX quickPredict H9 human embryonic stem cell (hESC)-based Assay for Ornithine (ORN):Cystine (CYSS) Ratio (AID 2283714). A digest of the protocol: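 Undifferentiated H9 hESCs exposed 72 h, media and compound replaced every 24 h; final 24-h conditioned media deproteinized and analysed by UPLC-HRMS against C13 spike-ins. Value is the internal-standard-normalized ORN/CYSS ratio versus 0.1% DMSO.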

Test [13] can be described thus: ArunA_CellTiter_hNP: Viability Assessment in the ArunA Biomedical's Oris Neural Crest (hNC) Cell Migration Assay (AID 2283753). A digest of the protocol:
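H9-derived hNP1 neuroprogenitors, 60,000/well on Matrigel, cultured 16 h, then 72 h chemical exposure in test medium. Cell titer via CellTiter Aqueous One; positive-direction fit vs DMSO.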

Test [14] in a line: CCTE_Padilla_ZF_144hpf_TERATOSCORE: (Legacy) CCTE's 144 Hour Post-fertilization zebrafish Assay Teratoscore, Padilla Lab (AID 2283679; active means hit-call score of the fitted dose curve at least 0.9, where 1 is the maximum; inactive means score below 0.9;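 on AC50: zebrafish embryos with chorions exposed by immersion from 6-8 hpf to 5 dpf with daily renewal; teratogenicity score from eye scoring of death hatching and malformations at 144 hpf; higher score means more developmental defects relative to DMSO baseline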). A digest of the protocol:
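Larvae scored by eye at 144 hpf for death, hatching and malformations after a day in clean Hanks'. Before that, daily-renewed exposure at 80 uM (0.4% DMSO, 26C) from roughly 6-8 hpf through 5 dpf, 4 embryos per chemical.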

The test system of test [15] is chicken Androgen Receptor (AR), gene 422165. The test is described as follows: ATG_chAR_XSP1: Attagene TRANS-FACTORIAL Multi-Species (XSP1) HepG2 Assay for chicken Androgen Receptor (AR) (AID 2283768). In outline:
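HepG2 cells transiently transfected with multiplexed GAL4-UAS reporter units expressing chimeric chicken AR-Gal4; 3 nM 6-alpha-fluorotestosterone for partial AR stimulation; 24 h after dosing, reporter mRNA by RT-PCR and capillary electrophoresis, gain-of-signal versus DMSO.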

Test [16] in a line: ArunA_NOG_NeuriteLength: ArunA Biomedical's Neurite Outgrowth (NOG) Assay for Neurite Length (AID 2283757). In outline: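 Differentiated human H9-derived neurons were exposed for 48 h from seeding, then stained with Hoechst and βIII-tubulin. Automated high-content imaging gave total neurite length per valid neuron, counting processes >10 um. Loss of signal was scored versus DMSO.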

Read-out in test [17]: Cytochrome P450 (CYP24A1_1), CYP24A1 (gene 1591)
As to the kind of experiment: LTEA_HepaRG_CYP24A1_1: Life Technologies and Expression Analysis (LTEA) Assay for Cytochrome P450 (CYP24A1_1) using HepaRG (AID 2283671; active means hit-call score of the fitted dose curve at least 0.9, where 1 is the maximum; inactive means score below 0.9). As to conditions: mRNA level, 48 h; actives raise or lower the signal. A digest of the protocol: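 Differentiated human HepaRG cells in serum-free induction medium, exposed 48 h in duplicate to eight half-log concentrations from 100 uM top, 0.5% DMSO. Transcript measured by TaqMan qRT-PCR, normalised to ACTB, GAPDH, POLR2A; bidirectional fitting versus DMSO.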

The target in test [18] is Luciferin 4-monooxygenase (Photinus pyralis) (UniProt P08659). The test is described as follows: CCTE_Simmons_QuantiLum_inhib_2: CCTE's Firefly Luciferase Inhibition Assay, Simmons Lab (AID 2283767). A digest of the protocol:
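Recombinant firefly luciferase (5 ng/well, 200 mM potassium phosphate with 1 mg/ml BSA) was exposed to 8 concentrations from 5 nM to 87.5 uM (final, 0.5% DMSO) for 30 min at 37C in the dark. Loss of luminescence versus DMSO was read after injecting D-luciferin/ATP-analogue reagent.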

Records with an inconclusive call do not appear. Active and inactive are the calls of the source. How the source made its calls, unless noted: active means hit-call score of the fitted dose curve at least 0.9, where 1 is the maximum; inconclusive means response in the unintended direction; inactive means score below 0.9.

Chain of Luciferin 4-monooxygenase (Photinus pyralis) (P08659 whole entry, looked up): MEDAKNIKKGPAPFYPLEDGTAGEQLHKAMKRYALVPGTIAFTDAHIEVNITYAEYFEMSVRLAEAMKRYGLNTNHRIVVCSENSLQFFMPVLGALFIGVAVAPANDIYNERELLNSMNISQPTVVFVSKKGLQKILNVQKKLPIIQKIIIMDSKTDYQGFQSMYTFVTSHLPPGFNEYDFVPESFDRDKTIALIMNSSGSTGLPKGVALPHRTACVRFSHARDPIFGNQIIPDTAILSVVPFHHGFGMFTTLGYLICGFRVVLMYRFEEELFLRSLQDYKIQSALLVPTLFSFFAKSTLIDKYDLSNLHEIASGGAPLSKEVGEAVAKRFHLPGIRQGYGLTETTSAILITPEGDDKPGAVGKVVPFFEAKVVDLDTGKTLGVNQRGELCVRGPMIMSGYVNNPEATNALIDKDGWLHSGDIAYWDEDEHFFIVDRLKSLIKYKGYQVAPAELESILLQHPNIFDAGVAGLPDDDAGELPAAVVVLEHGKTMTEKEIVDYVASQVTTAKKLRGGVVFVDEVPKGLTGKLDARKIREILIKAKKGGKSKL

With `CCOP(=S)(Oc1ccc([N+](=O)[O-])cc1)c1ccccc1` (configuration not stated), in [1], the call was inactive.

For `Cc1ccc(N)cc1N`, the call in test [2], in test [3], in test [5], in test [6] and in [7] was inactive. Also, in [4], the AC50 is 55.6 µM (active).

In the case of `CCOC(=O)c1ccccc1N`, the result in test [8] was inactive.

For `Oc1ccc(I)cc1`, the outcome in test [8] was inactive.

As for `O=[N+]([O-])c1ccccc1`, the compound was classed as inactive in test [9], in [10] and in [11].

For `Nc1ccc([N+](=O)[O-])cc1Cl`, in [8], the compound was called inactive.

Turning to `CCCCC(CC)COP(=O)(Oc1ccccc1)Oc1ccccc1` (configuration not stated), the outcome in [10], in test [11], in test [12], in test [2], in test [13] and in test [3] was inactive. Also, the call in test [4] and in test [5] was inactive.

On to `N#Cc1c(-c2ccc(Cl)cc2)[nH]c(C(F)(F)F)c1Br`, for which the AC50 in test [8] was 0.289 µM (active).

`CN(C)C(=O)Cl`: the outcome in test [9] and in test [1] was inactive.

With `ClC(Cl)=C(c1ccc(Cl)cc1)c1ccccc1Cl`, in [8], the outcome was inactive.

On to `CCCCN(CCCC)SN(C)C(=O)Oc1cccc2c1OC(C)(C)C2`, for which the compound was classed as inactive in test [9]. In [14], the AC50 is 6.04 µM (active).

Consider `COCCOCCO`, for which the call in test [9], in [10], in test [11] and in [12] was inactive.

Consider `O=P(Oc1ccccc1)(Oc1ccccc1)Oc1ccccc1`, for which the compound was classed as inactive in [9], in [10], in test [11], in [8], in [2] and in test [13]. Besides, the result in test [3], in test [5] and in [15] was inactive. Also, the AC50 in test [14] is 6.17 µM (active).

As for `CCCN(CCC)c1c([N+](=O)[O-])cc(C(C)C)cc1[N+](=O)[O-]`, the compound was called inactive in test [9]. For the same compound, in test [14], the AC50 is 16.2 µM (active).

For `CCOC(=O)c1ccccc1C(=O)OCC`, the compound was classed as inactive in test [9], in [10], in test [11] and in test [8].

`CCNc1nc(Cl)nc(NC(C)(C)C)n1`: the outcome in [9], in test [14] and in test [8] was inactive.

Take `ClC1=C(Cl)C2(Cl)C3C(Cl)C(Cl)CC3C1(Cl)C2(Cl)Cl` (configuration not stated): the outcome in test [9] was inactive. The AC50 in test [14] is 9.16 µM (active).

Turning to `CCCCc1ccccc1`, the outcome in test [9] was inactive.

For `CCOP(=S)(OCC)SCn1nnc2ccccc2c1=O`, in test [8], the compound was called inactive.

As for `O=C(O)C(Cl)Cl`, the result in test [9], in [14], in [10], in [11] and in [12] was inactive.

For the compound `CCOP(=S)(NC(C)C)Oc1ccccc1C(=O)OC(C)C` (configuration not stated), the compound was classed as inactive in test [8].

Consider `CCOP(=S)(OCC)SCS(=O)(=O)CC`, for which the compound was classed as inactive in [8].

Regarding `O=C(O)C1C(C(=O)O)C2(Cl)C(Cl)=C(Cl)C1(Cl)C2(Cl)Cl` (configuration not stated), the outcome in [9], in [10], in [11], in [2], in test [3] and in [4] was inactive. In addition, the result in test [16], in test [6] and in test [7] was inactive.

Regarding `CCOc1ccc(C(C)(C)COCc2cccc(Oc3ccccc3)c2)cc1`, the compound was classed as inactive in test [8].

As for `CC(=O)c1ccc(-c2ccccc2)cc1`, in [8], the compound was classed as inactive.

For the compound `COP(N)(=S)OC`, the result in test [8] was inactive.

Turning to `CC(C)Nc1ccc(Nc2ccccc2)cc1`, the result in test [8] was inactive.

In the case of `ClC(Cl)c1ccccc1`, the compound was called inactive in test [9] and in [1]. Further, the AC50 in test [14] was 14.7 µM (active).

Consider `CO/N=C(/C(=O)OC)c1ccccc1COc1ccccc1C`, for which the AC50 in test [8] was 5.04 µM (active).

Turning to `CC(C)(C)OOC(C)(C)C`, the call in test [17] was inactive.

In the case of `CCCCOCCOP(=O)(OCCOCCCC)OCCOCCCC`, the compound was called inactive in [8].

Regarding `O=S(=O)(c1ccc(O)cc1)c1ccc(O)cc1`, the outcome in test [8] and in test [18] was inactive.
